Calls of active or inactive are those of the source. Unless noted, the rule behind the calls is not given here.
Columns and labels:
[1] = system: Wnt5a (protein binding on small-molecule microarray); assay: Wnt5a binders on small-molecule microarray, primary screen, biophysical, 635/667 nm fluorescence (AID 1142); details: 635 nm fluorescence, higher = more signal;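 note: fluorescence read at 667 nm with signal to noise per printed feature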
[2] = cell viability in Huh7 cells, primary screen, cytotoxicity control for HCV replication inhibitor project, CellTiter-Glo luminescence, basal, 48 h (AID 1143); details: Huh7 HCV replicon, higher = more signal, called active from +8 up or from −8 down;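 note: Huh7 hepatoma cells carrying a hepatitis C replication reporter with no stimulus; test concentration not given here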
[3] = P. aeruginosa biofilm formation inhibitors, primary screen, PAO1 strain, BacTiter-Glo luminescence, LB-PBS (AID 1144); details: 12 h, higher = more signal
[4] = CREB reporter modulators without forskolin, primary screen, cell-based, PC12, CRE-LacZ reporter, unstimulated (AID 1145); details: no forskolin, luminescence, 4.5 h, higher = more signal, called active from +8 up or from −8 down
[5] = CREB reporter modulators under forskolin, primary screen, cell-based, PC12, CRE-LacZ reporter, forskolin-stimulated (AID 1146); details: luminescence, 4.5 h, higher = more signal, called active from +8 up or from −8 down;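 note: PC12 cells with 6xCRE LacZ reporter stimulated by forskolin 10 µM; beta-galactosidase reporter signal reflecting CREB driven transcription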
[6] = molecular target: Streptavidin (Streptomyces avidinii) (UniProt P22629); assay: streptavidin binders on small-molecule microarray, primary screen, artefact control for SMM compound annotation, biophysical, 635/667 nm fluorescence (AID 1147); details: streptavidin binding, higher = more signal;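 note: signal reflects streptavidin binding to arrayed compounds as a control protein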
[7] = small-molecule binders of probe aInhba, primary screen, biochemical, small-molecule microarray, 635/667 nm fluorescence (AID 1148); details: higher = more signal;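 note: score merges 667nm spot fluorescence with signal-to-noise for antibody binding to printed compounds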
Torsin-1A (Homo sapiens) [8] = molecular target: Torsin-1A (Homo sapiens) (UniProt O14656); assay: torsin A binders from cell lysate, primary screen, small-molecule microarray, wild-type, 635/667 nm (AID 1149); details: COS7 hTOR1A-WT lysate, 635 nm fluorescence, higher = more signal
Torsin-1A (Homo sapiens) [9] = molecular target: Torsin-1A (Homo sapiens) (UniProt O14656); assay: small-molecule binders of mutant TOR1A in lysate, primary screen, cell lysate, small-molecule microarray, COS7 lysate, 635/667 nm fluorescence (AID 1150); details: COS7 hTOR1A mutant lysate, 635 nm fluorescence, higher = more signal;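 note: score pools 667 nm emission and signal to noise measuring lysate protein binding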
[10] = system: Sonic hedgehog protein (Shh); assay: small-molecule binders of Shh protein, primary screen, biochemical, small-molecule microarray, 635/667 nm fluorescence (AID 1151); details: small-molecule microarray binding, 635 nm fluorescence; higher = more signal;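 note: Shh protein binding to compounds spotted on small-molecule microarray slides; score combines spot fluorescence intensity with signal-to-noise across triplicate slides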
[11] = E. coli DRC41 culture turbidity changes, primary screen, E. coli filamentation inducer project, strain DRC41, OD650, 48 h (AID 1152);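 note: E. coli MC1000 strain DRC41 lacking acrAB efflux pump and sulA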; details: E. coli DRC41 (acrAB sulA), higher = more signal, called active from +8 up or from −8 down
[12] = small-molecule binders of probe aLefty1, primary screen, biochemical, small-molecule microarray, 635/667 nm fluorescence (AID 1153); details: higher = more signal;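 note: score merges spot fluorescence with signal-to-noise ratio from the scanned slide images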
[13] = PSAC antagonists in infected red cells, primary screen, cell-based, P. falciparum Indochina, OD700, 1 h (AID 1154); details: P. falciparum Indochina infected RBC osmotic lysis, higher = more signal, called active from +8 up or from −8 down
[14] = PSAC antagonists in infected red cells, primary screen, cell-based, P. falciparum Indochina, OD700, 2 h (AID 1155);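 note: lysis reports solute entry through the parasite surface anion channel PSAC; channel blockers reduce lysis of infected cells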; details: P. falciparum Indochina infected erythrocytes, osmotic lysis OD700; higher = more signal, called active from +8 up or from −8 down
[15] = osmotic lysis modulators in infected erythrocytes, primary screen, PSAC antagonist project, cell-based, P. falciparum Indochina, OD700, 3 h (AID 1156); details: higher = more signal, called active from +8 up or from −8 down
[16] = PSAC antagonists in infected red cells, primary screen, cell-based, P. falciparum Indochina, OD700, 18 h (AID 1157); details: P. falciparum Indochina infected erythrocytes, osmotic lysis OD700, 18 h; higher = more signal, called active from +8 up or from −8 down
[17] = modulators of S6 phosphorylation in cells, primary screen, cell-based, A549, cytoblot, luminescence, serum-stimulated (AID 1158); details: A549 phospho-S6 cytoblot, 5 h, higher = more signal;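 note: serum-stimulated A549 lung adenocarcinoma cells; signal is phosphorylated S6 detected by cytoblot immunostaining with HRP secondary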
[18] = molecular target: NADPH oxidase 2 (Homo sapiens) (UniProt P04839); assay: NOX2-dependent H2O2 signal modulators, primary screen, NOX inhibitor project, cell-based, HEK293-NOX2, PMA-stimulated, Amplex Red fluorescence (AID 1159); details: 45 min, higher = more signal, called active from +8 up or from −8 down; note: test concentration not given here
[19] = molecular target: NADPH oxidase 4 (Homo sapiens) (UniProt Q9NPH5); assay: NOX4-dependent H2O2 signal modulators, primary screen, NOX inhibitor project, cell-based, HEK293-NOX4, tetracycline-induced, Amplex Red fluorescence (AID 1160); details: 45 min, higher = more signal, called active from +8 up or from −8 down
[20] = molecular target: NADPH oxidase 5 (Homo sapiens) (UniProt Q96PH1); assay: NOX5-dependent H2O2 signal modulators, primary screen, NOX inhibitor project, cell-based, HEK293-NOX5, Amplex Red fluorescence (AID 1161); details: HEK293-NOX5, ionomycin, 45 min, higher = more signal
NADPH oxidase 5 (Homo sapiens), sequence (Q96PH1 whole entry, looked up): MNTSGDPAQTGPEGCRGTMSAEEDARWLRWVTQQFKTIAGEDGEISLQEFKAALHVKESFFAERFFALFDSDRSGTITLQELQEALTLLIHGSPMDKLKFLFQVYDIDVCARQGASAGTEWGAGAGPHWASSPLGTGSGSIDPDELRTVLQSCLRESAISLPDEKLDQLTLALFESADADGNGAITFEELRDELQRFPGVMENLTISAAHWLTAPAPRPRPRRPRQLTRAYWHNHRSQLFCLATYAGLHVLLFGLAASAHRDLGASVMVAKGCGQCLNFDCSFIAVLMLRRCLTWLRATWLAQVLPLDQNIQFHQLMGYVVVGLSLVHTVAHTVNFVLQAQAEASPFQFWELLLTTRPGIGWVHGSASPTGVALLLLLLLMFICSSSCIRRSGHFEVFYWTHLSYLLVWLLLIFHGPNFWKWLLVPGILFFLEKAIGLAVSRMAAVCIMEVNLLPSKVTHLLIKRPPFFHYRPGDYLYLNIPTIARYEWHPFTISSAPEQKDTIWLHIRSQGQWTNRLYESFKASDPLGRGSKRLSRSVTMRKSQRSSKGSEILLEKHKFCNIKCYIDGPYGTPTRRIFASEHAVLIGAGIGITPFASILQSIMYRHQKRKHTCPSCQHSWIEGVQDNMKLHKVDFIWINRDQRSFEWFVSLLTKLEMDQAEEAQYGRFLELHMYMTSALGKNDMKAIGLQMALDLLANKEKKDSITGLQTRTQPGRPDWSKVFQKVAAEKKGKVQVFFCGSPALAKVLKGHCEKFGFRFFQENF

Torsin-1A (Homo sapiens), sequence (O14656 whole entry, looked up): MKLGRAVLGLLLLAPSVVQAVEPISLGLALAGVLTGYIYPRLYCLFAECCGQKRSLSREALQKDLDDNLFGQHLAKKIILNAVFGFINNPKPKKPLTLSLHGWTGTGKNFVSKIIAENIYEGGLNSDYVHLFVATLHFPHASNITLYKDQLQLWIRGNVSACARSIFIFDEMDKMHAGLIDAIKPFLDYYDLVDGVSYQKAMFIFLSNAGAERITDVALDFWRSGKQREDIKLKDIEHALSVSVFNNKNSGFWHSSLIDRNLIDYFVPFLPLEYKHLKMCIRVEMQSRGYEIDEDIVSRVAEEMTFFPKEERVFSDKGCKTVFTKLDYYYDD
NADPH oxidase 4 (Homo sapiens), sequence (Q9NPH5 whole entry, looked up): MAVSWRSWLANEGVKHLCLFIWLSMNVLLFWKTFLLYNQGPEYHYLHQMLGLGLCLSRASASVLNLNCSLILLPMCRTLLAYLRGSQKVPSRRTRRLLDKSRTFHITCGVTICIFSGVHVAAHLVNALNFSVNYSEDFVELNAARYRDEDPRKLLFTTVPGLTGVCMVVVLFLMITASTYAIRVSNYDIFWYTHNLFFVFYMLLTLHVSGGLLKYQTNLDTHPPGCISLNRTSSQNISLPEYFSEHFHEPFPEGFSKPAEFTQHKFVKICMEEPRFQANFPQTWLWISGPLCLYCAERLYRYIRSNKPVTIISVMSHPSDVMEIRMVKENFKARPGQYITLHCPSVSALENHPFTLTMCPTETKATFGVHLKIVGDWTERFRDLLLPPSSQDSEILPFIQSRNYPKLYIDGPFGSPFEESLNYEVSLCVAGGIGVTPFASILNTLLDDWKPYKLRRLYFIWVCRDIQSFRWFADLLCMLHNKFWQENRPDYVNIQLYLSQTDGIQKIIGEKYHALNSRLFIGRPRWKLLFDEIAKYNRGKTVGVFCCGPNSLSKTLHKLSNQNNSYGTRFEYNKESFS
Streptavidin (Streptomyces avidinii), sequence (P22629 whole entry, looked up): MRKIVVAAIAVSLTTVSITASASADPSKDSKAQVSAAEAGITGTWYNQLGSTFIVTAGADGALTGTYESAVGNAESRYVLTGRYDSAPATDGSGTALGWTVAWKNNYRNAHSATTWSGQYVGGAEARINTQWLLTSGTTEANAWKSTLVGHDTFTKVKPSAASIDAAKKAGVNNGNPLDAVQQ
NADPH oxidase 2 (Homo sapiens), sequence (P04839 whole entry, looked up): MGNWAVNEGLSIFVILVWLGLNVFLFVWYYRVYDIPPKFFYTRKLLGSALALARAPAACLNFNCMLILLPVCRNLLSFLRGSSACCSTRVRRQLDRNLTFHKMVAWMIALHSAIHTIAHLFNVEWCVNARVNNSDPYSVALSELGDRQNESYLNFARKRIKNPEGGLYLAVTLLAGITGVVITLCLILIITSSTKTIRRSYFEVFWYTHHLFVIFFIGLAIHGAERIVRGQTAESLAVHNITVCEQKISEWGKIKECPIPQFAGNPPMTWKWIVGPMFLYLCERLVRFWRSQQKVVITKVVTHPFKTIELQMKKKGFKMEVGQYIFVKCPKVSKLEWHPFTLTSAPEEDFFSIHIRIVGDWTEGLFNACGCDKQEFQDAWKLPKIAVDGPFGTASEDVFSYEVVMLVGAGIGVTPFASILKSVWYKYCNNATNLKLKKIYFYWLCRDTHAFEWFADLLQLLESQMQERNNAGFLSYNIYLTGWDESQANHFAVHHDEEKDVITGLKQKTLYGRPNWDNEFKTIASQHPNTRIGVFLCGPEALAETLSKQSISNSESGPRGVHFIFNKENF

SMILES	composite z-score [1]	z-score [2]	z-score [3]	z-score [4]	z-score [5]	composite z-score [6]	composite z-score [7]	composite z-score (Torsin-1A (Homo sapiens) [8])	composite z-score (Torsin-1A (Homo sapiens) [9])	composite z-score [10]	z-score [11]	composite z-score [12]	z-score [13]	z-score [14]	z-score [15]	z-score [16]	z-score [17]	z-score [18]	z-score [19]	z-score [20]
C[N+](C)(C)CCCCCCNC(=O)[C@@H]1C[C@@H]2C(=O)NCC(=O)N2[C@@H]1c1cccc(OCCO)c1	0.338	-3.36 (inactive)	-1.82 (inactive)	-0.797 (inactive)	-0.933 (inactive)	-0.357	-0.0986	0.335	-0.371	2.16	1.73 (inactive)	0.197	3.17 (inactive)	-1.25 (inactive)	1.56 (inactive)	-1.95 (inactive)	0.927	-2.72 (inactive)	-4.12 (inactive)	-5.67
CC(C)CN1C(=O)[C@@]2(Cc3ccccc31)c1ccccc1C(=O)N(Cc1ccccc1)[C@H]2c1ccc(CO)cc1	-0.631	0.174 (inactive)	-0.221 (inactive)	-0.295 (inactive)	0.378 (inactive)	-0.64	-0.102	-0.971	-0.359	-1.05	-0.731 (inactive)	-0.702	0.0889 (inactive)	-0.719 (inactive)	0.27 (inactive)	0.157 (inactive)	0.148	0.439 (inactive)	-0.348 (inactive)	-0.498
CN(C)CCCNC(=O)[C@@]1(Cc2ccccc2I)c2ccccc2C(=O)N(Cc2ccccc2Cl)[C@H]1c1ccc(CO)cc1	0.228	-5.9 (inactive)	0.599 (inactive)	0.0548 (inactive)	2.02 (inactive)	0.592	0.397	-0.155	-0.609	-0.0692	-2.91 (inactive)	0.208	10.7 (active)	0.867 (inactive)	-0.613 (inactive)	0.524 (inactive)	-1.27	-10.2 (active)	-4.71 (inactive)	-5.47
CCOC(=O)C1=CC[C@@H](c2ccccc2)N(S(=O)(=O)c2ccc(C)cc2)[C@H]1C=C(C)C	0.367	-4.76 (inactive)	0.514 (inactive)	-0.378 (inactive)	0.807 (inactive)	1.44	0.246	0.258	1.46	0.839	-0.179 (inactive)	0.129	2.27 (inactive)	1.42 (inactive)	-0.627 (inactive)	0.756 (inactive)	-0.459	-0.0156 (inactive)	1.39 (inactive)	1.43
O=C1N(CCS(=O)(=O)c2ccccc2)Cc2ccccc2C[C@@]12COC(c1ccc(OCCCO)cc1)=N2	0.933	-4.36 (inactive)	0.898 (inactive)	-0.183 (inactive)	-2.06 (inactive)	0.758	0.325	0.701	0.945	2.03	-2.34 (inactive)	0.153	25.9 (active)	15.1 (active)	4.23 (inactive)	2.14 (inactive)	-0.0579	-5.26 (inactive)	-0.159 (inactive)	-3.16
Cc1ccc(S[C@]2(C(=O)NCC(C)C)CC(=O)N(C3CCCCC3)[C@@H]2c2ccc(CO)cc2I)cc1	0.249	-4.87 (inactive)	-0.88 (inactive)	-0.619 (inactive)	0.413 (inactive)	0.411	-0.0259	0.314	0.289	0.104	0.256 (inactive)	0.568	4.6 (inactive)	0.61 (inactive)	0.796 (inactive)	0.597 (inactive)	0.212	1.54 (inactive)	-1.02 (inactive)	-2.07
C=C(COC)C(=O)CC[C@H](OC(=O)c1ccccc1-c1ccccc1C(=O)O)c1ccc(CO)o1	0.634	0.465 (inactive)	-0.39 (inactive)	0.434 (inactive)	0.964 (inactive)	-0.451	-0.179	0.507	1.79	1.69	-0.093 (inactive)	-0.0954	1.77 (inactive)	0.404 (inactive)	1.38 (inactive)	0.161 (inactive)	-0.121	-0.0961 (inactive)	-0.0962 (inactive)	-0.0437
COCCCNC(=O)[C@@H]1c2ccccc2C(=O)N(c2ccc(C)cn2)[C@H]1c1ccc(CO)cc1	-1.53	-0.17 (inactive)	-0.894 (inactive)	-0.374 (inactive)	-0.563 (inactive)	-1.6	-0.159	-2.83	-2.65	-1.2	-0.889 (inactive)	-0.0984	1.21 (inactive)	-0.205 (inactive)	1.74 (inactive)	0.205 (inactive)	-0.112	0.837 (inactive)	-0.797 (inactive)	-0.00783
C=CCC(OC(C)=O)[C@@H]1[C@@H](N(Cc2cc3ccccc3o2)C(=O)Cc2ccc(OC)cc2)c2cc(OCCCO)ccc2N1C(=O)c1ccc(-c2ccccc2)cc1 (stereo not given in full)	0.0628	-0.279 (inactive)	-0.866 (inactive)	2.47 (inactive)	-0.362 (inactive)	0.215	0.105	0.176	0.262	0.0275	1.26 (inactive)	0.143	2.1 (inactive)	0.0881 (inactive)	0.821 (inactive)	0.432 (inactive)	0.78	0.125 (inactive)	-0.964 (inactive)	1.56
